About 7,900 targets were measured; listed, in parts, are those with a hit and a random draw of the rest. About 0.6% of all pairs of compound and target were hits. Unmarked numbers belong to inactive results.

Sequence of UniProt Q16881 (Q16881 whole entry, looked up): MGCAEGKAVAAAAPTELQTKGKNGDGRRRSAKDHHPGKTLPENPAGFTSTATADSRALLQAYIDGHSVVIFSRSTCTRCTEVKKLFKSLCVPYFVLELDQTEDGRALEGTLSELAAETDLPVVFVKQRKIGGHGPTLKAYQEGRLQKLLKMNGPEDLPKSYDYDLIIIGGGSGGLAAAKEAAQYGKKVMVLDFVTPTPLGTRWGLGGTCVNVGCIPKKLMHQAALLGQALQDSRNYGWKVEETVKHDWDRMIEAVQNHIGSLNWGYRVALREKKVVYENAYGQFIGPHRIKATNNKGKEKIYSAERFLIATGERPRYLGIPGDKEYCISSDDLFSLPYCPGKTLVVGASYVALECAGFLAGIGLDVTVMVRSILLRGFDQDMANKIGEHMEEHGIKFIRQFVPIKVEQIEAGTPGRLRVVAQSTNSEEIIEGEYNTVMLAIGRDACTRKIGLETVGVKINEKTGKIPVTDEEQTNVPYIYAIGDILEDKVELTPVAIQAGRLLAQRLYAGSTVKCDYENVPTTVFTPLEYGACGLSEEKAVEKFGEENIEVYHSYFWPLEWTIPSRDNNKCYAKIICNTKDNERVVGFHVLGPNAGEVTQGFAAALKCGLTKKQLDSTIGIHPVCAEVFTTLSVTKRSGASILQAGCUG
Sequence of UniProt Q7Z7G8 (Q7Z7G8 whole entry, looked up): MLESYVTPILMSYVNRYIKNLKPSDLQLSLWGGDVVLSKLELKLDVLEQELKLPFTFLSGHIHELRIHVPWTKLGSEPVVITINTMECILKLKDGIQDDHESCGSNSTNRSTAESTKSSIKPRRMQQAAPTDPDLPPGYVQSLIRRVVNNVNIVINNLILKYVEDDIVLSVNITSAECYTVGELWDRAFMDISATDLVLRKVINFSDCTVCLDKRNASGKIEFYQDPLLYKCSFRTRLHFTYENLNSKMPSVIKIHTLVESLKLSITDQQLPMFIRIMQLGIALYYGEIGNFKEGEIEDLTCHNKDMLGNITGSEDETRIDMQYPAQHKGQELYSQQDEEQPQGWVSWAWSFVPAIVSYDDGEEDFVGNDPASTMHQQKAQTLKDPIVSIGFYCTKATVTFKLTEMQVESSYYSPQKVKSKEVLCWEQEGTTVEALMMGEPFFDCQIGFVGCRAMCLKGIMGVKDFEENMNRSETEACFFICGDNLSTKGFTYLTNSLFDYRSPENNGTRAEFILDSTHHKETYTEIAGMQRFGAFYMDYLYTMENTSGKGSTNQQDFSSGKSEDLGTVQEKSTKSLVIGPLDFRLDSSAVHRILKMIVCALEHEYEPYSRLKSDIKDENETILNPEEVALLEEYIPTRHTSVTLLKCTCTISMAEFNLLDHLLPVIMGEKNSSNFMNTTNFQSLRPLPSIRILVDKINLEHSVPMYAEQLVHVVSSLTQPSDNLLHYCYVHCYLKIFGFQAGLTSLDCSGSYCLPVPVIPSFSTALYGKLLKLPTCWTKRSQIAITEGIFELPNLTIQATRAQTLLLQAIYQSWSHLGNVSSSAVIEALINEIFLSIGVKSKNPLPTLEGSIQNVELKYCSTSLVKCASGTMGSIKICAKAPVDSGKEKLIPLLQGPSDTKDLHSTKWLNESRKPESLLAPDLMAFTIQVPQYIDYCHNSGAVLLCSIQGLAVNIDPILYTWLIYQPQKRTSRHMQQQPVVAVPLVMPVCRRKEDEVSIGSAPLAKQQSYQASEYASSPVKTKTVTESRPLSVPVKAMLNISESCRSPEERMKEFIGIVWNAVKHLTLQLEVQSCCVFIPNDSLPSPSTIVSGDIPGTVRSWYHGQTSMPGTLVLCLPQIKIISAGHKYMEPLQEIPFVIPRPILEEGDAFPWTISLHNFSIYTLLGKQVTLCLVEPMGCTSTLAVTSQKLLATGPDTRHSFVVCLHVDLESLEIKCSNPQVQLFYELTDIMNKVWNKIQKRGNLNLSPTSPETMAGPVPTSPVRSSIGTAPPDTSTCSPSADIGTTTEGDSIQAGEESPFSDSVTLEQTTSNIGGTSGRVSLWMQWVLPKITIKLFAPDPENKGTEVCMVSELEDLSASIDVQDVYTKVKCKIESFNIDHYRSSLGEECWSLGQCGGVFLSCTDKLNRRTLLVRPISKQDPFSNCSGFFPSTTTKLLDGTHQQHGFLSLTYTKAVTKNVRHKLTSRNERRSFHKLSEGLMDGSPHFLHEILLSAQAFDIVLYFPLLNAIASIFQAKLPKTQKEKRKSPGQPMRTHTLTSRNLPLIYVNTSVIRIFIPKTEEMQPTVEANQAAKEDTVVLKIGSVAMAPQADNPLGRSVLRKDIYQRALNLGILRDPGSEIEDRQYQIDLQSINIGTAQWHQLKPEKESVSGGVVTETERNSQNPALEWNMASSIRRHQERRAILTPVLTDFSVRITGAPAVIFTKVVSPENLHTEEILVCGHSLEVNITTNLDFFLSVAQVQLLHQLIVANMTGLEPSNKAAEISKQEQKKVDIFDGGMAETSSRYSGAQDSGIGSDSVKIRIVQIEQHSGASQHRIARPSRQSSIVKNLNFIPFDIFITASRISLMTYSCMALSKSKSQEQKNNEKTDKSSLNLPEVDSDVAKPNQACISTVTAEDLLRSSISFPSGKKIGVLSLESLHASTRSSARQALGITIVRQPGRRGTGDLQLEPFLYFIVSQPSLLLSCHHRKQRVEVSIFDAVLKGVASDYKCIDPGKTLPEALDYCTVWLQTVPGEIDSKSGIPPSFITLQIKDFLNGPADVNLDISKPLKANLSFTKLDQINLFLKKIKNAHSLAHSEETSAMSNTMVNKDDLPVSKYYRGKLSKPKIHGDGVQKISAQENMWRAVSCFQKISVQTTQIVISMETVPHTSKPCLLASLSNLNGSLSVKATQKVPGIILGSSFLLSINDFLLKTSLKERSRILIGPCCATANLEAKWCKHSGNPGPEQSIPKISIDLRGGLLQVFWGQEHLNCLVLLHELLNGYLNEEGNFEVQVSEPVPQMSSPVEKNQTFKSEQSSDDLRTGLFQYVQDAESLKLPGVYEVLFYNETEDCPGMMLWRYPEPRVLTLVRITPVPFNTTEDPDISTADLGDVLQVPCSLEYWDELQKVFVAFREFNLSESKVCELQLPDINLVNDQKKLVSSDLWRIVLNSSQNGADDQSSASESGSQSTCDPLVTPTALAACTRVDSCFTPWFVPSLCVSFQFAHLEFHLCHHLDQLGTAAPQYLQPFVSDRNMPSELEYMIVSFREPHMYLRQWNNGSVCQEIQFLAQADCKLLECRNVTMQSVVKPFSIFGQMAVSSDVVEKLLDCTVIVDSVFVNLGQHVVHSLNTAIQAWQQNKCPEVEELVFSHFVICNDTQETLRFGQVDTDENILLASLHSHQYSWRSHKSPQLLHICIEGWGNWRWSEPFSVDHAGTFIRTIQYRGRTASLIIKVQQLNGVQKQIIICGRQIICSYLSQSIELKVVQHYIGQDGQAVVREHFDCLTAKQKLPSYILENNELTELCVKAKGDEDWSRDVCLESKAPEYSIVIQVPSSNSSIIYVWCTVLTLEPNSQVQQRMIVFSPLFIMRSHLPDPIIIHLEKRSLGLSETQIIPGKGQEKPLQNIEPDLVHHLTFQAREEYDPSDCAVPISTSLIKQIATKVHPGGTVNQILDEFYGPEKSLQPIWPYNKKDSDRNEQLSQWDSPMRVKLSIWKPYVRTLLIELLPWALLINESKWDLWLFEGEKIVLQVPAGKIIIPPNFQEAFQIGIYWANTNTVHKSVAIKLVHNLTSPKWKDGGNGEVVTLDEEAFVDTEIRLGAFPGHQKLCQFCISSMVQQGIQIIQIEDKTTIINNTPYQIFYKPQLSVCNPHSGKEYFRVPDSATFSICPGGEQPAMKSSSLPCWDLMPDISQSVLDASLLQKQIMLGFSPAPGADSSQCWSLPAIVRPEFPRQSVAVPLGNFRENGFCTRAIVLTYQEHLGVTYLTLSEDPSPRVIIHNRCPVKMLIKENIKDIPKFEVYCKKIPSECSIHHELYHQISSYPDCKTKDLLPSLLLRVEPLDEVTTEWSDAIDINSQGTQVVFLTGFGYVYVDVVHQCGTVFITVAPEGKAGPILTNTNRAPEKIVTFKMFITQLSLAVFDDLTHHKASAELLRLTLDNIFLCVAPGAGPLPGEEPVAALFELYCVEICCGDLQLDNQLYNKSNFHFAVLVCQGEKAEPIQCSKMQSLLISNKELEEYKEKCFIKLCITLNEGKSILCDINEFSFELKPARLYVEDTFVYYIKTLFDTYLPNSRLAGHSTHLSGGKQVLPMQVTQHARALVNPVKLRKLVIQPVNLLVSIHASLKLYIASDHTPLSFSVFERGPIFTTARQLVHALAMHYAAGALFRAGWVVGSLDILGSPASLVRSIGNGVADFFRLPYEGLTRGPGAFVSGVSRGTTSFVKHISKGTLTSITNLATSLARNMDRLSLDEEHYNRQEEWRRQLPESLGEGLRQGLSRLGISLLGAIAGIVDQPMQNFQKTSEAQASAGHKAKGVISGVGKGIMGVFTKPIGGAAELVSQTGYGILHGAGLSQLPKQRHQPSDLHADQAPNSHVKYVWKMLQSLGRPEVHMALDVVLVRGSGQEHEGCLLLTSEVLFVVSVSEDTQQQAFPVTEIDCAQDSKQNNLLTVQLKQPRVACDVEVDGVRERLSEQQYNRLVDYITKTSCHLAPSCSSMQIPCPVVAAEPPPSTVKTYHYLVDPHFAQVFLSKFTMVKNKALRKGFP
Sequence of UniProt Q9UL33 (Q9UL33 whole entry, looked up): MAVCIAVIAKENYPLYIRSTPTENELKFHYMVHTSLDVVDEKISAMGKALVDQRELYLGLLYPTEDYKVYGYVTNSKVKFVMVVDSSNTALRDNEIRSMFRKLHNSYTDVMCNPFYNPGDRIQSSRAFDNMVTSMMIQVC
Sequence of UniProt Q9NQ34 (Q9NQ34 whole entry, looked up): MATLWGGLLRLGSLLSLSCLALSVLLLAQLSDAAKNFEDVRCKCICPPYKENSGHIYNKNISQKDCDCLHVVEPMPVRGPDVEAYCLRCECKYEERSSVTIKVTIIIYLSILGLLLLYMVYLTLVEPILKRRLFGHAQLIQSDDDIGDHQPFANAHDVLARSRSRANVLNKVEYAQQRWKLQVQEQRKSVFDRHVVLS
Sequence of UniProt Q9UDW1 (Q9UDW1 whole entry, looked up): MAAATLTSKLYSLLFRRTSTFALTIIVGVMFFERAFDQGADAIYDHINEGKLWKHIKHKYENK

Compound in this test: c1cn2cc(-c3ccc4cn[nH]c4c3)nc(Nc3ccc(N4CCOCC4)cc3)c2n1 [entospletinib]
Nature of the test: log2 fold change, soluble protein after heating vs DMSO (PISA); higher = thermal stabilisation; K562 cells, 10 uM, 30 min; active = over 0.2 and 3.5 SD of the protein, either way, in both replicates (recomputed). A digest of the protocol:
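K562 cells at 2×10^6 cells/mL were exposed to 10 μM compound for 30 min, then aliquots were heated for 3 min across 48°C-58°C, pooled, and extracted in PBS containing 0.5% NP-40 at 4°C. The supernatant after 21,000xg for 90 min was taken as soluble protein and measured by TMTpro 16plex LC-MS/MS with channel sums equalised. Thermal stability is reported relative to control samples, with values from duplicates. Fold changes are given on a log2 scale.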
As for TXNRD1 (UniProt Q16881), the log2 fold change is 0.054.
WDR61 (UniProt Q9GZS3): the log2 fold change was 0.009.
VPS13B (UniProt Q7Z7G8): the log2 fold change is 0.053.
In the case of XIAP (UniProt P98170), the log2 fold change was -0.066.
Under WDR46 (UniProt O15213) stands 0.01.
Under TUBAL3 (UniProt A6NHL2) stands -0.351.
On to TXNL4B (UniProt Q9NX01), for which the log2 fold change is 0.002.
As to TSEN2 (UniProt Q8NCE0), the log2 fold change was -0.041.
Consider USP48 isoform 8 (UniProt Q86UV5), for which the log2 fold change is 0.067.
Under TRIP10 isoform 2 (UniProt Q15642) stands 0.062.
The result for USO1 isoform 2 (UniProt O60763) reads -0.017; that for UBR2 (UniProt Q8IWV8), 0.029; that for TRIM4 (UniProt Q9C037), 0.089.
Take TP53BP1 isoform 2 (UniProt Q12888): the log2 fold change is 0.087.
The result for WDR62 isoform 4 (UniProt O43379) reads -0.043.
For the target UBE2J2 isoform 3 (UniProt Q8N2K1), the log2 fold change is -0.028.
As for TXN2 (UniProt Q99757), the log2 fold change is 0.
Take TMEM9B (UniProt Q9NQ34): the log2 fold change was -0.049.
The result for TRPT1 isoform 4 (UniProt Q86TN4) reads 0.051.
Under TMEM9 (UniProt Q9P0T7) stands -0.05.
TMEM164 (UniProt Q5U3C3): the log2 fold change was 0.007.
As to TRAPPC2L (UniProt Q9UL33), the log2 fold change was 0.039.
Under UHRF1BP1 (UniProt Q6BDS2) stands 0.015; under TXNRD1 isoform 7 (UniProt Q16881), 0.04.
VPS28 (UniProt Q9UK41): the log2 fold change is -0.039.
VPS41 (UniProt P49754): the log2 fold change was 0.017.
For UQCR10 (UniProt Q9UDW1), the log2 fold change is -0.002.
As to TRIM44 (UniProt Q96DX7), the log2 fold change is 0.007.
The result for USP9X (UniProt Q93008) reads -0.01; that for VDAC1 (UniProt P21796), -0.012; that for TMEM120A (UniProt Q9BXJ8), -0.404 (active).
Under VPS72 isoform 2 (UniProt Q15906) stands 0.112; under VDAC1 (UniProt C9JI87), -0.088; under TPM2 (UniProt P07951), -0.069.
For the target USP15 (UniProt Q9Y4E8), the log2 fold change is 0.018.
With UTP14A (UniProt Q9BVJ6), the log2 fold change is 0.042.
As to TMEM161A (UniProt Q9NX61), the log2 fold change is -0.026.
The result for VARS2, A0A0G2JL52 reads -0.03; that for VAMP7 (UniProt P51809), -0.032; that for TMEM223 (UniProt A0PJW6), 0.047.
